Data as given in PubChem BioAssay.
Calls of active or inactive are those of the source.

Tests used:
[1] = binders of probe aFSTL3 on microarray, primary screen, stem cell growth factor project, biochemical, small-molecule microarray, fluorescence 635/667 (AID 1064); conditions: higher = more signal;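 note: measures binding of the biotinylated anti-FSTL3 antibody to printed compounds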
[2] = binders from COS7 lysate, DM2A8 probe, primary screen, torsin A project, cell lysate, small-molecule microarray, fluorescence 635/667 (AID 1065); conditions: higher = more signal, COS7 lysate expressing mutant human TOR1A
[3] = binders of probe aFGF2 on microarray, primary screen, stem cell growth factor project, biochemical, small-molecule microarray, fluorescence 635/667 (AID 1067); conditions: higher = more signal;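 note: measures binding of biotinylated aFGF2 protein to printed compounds on slides; z-score merges feature fluorescence and signal-to-noise across triplicate slides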
[4] = binders of probe aFGF10 on microarray, primary screen, stem cell growth factor project, biochemical, small-molecule microarray, fluorescence 635/667 (AID 1071); conditions: higher = more signal;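 note: score merges 667 nm spot intensity and signal to noise from triplicate slides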
[5] = target: Neurogenic locus notch homolog protein 2 (Homo sapiens) (UniProt Q04721); assay: Notch2 binders on small-molecule microarrays, primary screen, biochemical, small-molecule microarray, 635 nm fluorescence, stem cell growth factors (AID 1073); conditions: Notch2 binding, higher = more signal
Neurogenic locus notch homolog protein 2 (Homo sapiens), sequence (Q04721 whole entry, looked up, canonical isoform): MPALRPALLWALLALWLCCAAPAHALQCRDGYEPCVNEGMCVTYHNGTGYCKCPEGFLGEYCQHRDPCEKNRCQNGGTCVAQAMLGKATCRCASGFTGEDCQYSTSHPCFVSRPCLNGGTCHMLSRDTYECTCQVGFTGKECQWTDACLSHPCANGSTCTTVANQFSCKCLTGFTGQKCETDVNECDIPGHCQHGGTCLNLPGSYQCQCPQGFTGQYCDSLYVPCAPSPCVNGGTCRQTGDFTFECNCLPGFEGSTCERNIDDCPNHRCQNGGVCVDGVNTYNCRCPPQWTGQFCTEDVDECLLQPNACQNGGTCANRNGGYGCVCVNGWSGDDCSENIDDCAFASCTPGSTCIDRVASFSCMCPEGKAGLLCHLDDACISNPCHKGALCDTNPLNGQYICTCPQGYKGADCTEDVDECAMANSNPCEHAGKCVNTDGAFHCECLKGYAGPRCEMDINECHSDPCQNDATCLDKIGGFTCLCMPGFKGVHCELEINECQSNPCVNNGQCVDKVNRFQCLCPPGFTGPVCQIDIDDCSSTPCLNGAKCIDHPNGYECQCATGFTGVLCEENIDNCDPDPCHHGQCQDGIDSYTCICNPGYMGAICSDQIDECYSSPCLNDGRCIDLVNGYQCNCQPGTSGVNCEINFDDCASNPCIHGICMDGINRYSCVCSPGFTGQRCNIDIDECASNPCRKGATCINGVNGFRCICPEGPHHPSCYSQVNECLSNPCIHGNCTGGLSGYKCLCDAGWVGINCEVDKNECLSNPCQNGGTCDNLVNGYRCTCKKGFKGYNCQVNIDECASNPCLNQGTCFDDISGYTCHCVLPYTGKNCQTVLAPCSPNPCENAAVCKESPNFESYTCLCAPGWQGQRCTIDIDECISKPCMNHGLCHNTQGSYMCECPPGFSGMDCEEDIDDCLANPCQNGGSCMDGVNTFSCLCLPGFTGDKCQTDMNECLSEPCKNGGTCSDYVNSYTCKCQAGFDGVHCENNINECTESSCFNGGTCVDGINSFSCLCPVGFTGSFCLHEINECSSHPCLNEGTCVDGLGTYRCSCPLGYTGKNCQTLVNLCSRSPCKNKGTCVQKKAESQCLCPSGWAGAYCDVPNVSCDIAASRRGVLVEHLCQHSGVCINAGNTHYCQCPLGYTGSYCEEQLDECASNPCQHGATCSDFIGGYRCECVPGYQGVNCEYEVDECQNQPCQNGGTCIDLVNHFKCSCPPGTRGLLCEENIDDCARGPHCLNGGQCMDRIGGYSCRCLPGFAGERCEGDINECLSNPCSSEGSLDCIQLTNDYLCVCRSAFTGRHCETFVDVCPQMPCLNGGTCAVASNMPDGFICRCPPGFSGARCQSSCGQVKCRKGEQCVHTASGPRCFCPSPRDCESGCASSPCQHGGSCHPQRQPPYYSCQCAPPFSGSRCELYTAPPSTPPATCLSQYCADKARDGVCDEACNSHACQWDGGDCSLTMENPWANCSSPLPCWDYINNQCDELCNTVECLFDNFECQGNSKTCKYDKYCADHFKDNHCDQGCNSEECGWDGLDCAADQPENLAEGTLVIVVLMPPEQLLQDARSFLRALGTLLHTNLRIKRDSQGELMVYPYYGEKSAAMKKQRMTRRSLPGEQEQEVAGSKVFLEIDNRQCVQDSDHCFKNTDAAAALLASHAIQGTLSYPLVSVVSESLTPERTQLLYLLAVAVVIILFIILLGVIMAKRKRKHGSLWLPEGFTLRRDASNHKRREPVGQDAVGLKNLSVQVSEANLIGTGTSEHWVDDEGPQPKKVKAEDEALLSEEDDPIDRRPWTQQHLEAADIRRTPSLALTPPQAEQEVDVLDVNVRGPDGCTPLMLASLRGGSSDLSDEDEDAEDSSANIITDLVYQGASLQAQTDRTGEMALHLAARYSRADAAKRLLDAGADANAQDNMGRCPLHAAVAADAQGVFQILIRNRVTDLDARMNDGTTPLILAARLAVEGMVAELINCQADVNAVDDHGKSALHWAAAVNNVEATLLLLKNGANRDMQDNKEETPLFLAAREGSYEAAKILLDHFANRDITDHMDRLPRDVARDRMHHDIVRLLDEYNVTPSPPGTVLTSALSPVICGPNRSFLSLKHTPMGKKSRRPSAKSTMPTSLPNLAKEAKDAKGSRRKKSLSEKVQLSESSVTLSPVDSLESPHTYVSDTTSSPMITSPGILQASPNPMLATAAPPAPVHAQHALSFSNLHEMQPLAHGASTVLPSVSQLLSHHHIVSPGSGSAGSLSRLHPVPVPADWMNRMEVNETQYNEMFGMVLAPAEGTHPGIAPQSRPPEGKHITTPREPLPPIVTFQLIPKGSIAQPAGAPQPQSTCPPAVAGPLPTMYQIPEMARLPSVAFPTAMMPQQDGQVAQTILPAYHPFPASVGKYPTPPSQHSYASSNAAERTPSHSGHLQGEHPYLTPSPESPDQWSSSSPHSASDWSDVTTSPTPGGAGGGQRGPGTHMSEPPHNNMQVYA

[6] = target: Pro-neuregulin-1, membrane-bound isoform (Homo sapiens) (UniProt Q02297); assay: NRG1 binders on small-molecule microarrays, primary screen, psychiatric disease protein project, biochemical, small-molecule microarray, fluorescence 635/667 (AID 1075); conditions: NRG1 binding, 635 nm fluorescence, higher = more signal;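 note: score combines 667 nm spot fluorescence with signal to noise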
Pro-neuregulin-1, membrane-bound isoform (Homo sapiens), sequence (Q02297 whole entry, looked up, the tested form may be a part, canonical isoform): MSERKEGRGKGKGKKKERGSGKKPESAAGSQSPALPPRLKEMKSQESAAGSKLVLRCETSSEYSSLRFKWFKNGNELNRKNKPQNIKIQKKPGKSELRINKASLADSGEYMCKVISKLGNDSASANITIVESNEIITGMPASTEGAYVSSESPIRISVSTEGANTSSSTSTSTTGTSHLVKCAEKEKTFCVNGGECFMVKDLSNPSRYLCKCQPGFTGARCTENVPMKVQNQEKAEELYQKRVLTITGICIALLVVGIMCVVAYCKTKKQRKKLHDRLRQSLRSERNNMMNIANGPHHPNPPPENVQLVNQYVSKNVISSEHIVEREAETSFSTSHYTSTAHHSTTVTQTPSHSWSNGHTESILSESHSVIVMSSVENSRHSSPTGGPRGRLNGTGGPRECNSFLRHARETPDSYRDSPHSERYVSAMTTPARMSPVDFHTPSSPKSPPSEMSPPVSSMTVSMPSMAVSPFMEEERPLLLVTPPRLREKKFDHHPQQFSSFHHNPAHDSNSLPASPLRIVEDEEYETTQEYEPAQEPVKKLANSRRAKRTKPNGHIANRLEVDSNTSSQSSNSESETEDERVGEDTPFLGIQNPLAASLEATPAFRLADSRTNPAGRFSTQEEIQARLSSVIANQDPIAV

[7] = system: Neuregulin-1 EGF-like domain; assay: binders of neuregulin-1 EGF-like domain, primary screen, biochemical, small-molecule microarray, 635 nm fluorescence (AID 1081); conditions: small-molecule microarray binding, higher = more signal;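 note: binding of the protein to compounds printed on small-molecule microarray slides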
[8] = FRG1 promoter luciferase signal modulators, primary screen, FRG1 inhibition for FSHD, cell-based, C2C12 myotubes, firefly/Renilla luciferase, luminescence (AID 1084); conditions: higher = more signal, called active from +8 up or from −8 down
[9] = binders of probe aFST on microarray, primary screen, stem cell growth factor project, biochemical, small-molecule microarray, fluorescence 635/667 (AID 1086); conditions: higher = more signal;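 note: score merges 667 nm fluorescence with signal-to-noise of each printed compound spot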
[10] = binders of probe aHhip on microarray, primary screen, stem cell growth factor project, biochemical, small-molecule microarray, fluorescence 635/667 (AID 1087); conditions: higher = more signal;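 note: score merges spot fluorescence at 667nm with spot signal to noise ratio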

| Compound | composite z-score [1] | composite z-score [2] | composite z-score [3] | composite z-score [4] | composite z-score [5] | composite z-score [6] | composite z-score [7] | z-score [8] | composite z-score [9] | composite z-score [10] |
| --- | --- | --- | --- | --- | --- | --- | --- | --- | --- | --- |
| COC(=O)[C@@]1(Cc2ccc(F)cc2)[C@H]2c3cc(C(=O)N(C)C)n(CCc4c[nH]c5ccc(OC)cc45)c3C[C@H]2CN1C(=O)c1ccccc1 | 1.1 | 1.29 | 0.181 | 0.175 | 1.37 | 0.88 | 1.36 | 1.59 (inactive) | 1.34 | 0.836 |
| CC(C)[Si]1(C(C)C)O[C@@H](c2ccccc2)c2cc(-c3ccc(-c4ccc(Cl)c(Cl)c4)o3)nc(CCc3ccccc3)c21 | 0.662 | -0.56 | -0.16 | -0.641 | -0.868 | -0.345 | -0.314 | 0.838 (inactive) | -0.363 | 0.269 |
| Cc1ccc(S[C@]2(C(=O)NCC(C)C)CC(=O)N(Cc3ccccc3)[C@@H]2c2ccc(CO)cc2)cc1 | 0.148 | -0.674 | -0.076 | 0.146 | -0.967 | -0.431 | 0.221 | -3.05 (inactive) | 0.161 | -0.226 |
| COc1cc(CO)cc(I)c1O[C@H]1C=C(C(=O)NCCO)C[C@@H](N(CCc2cccc(F)c2)C(=O)CCC2CCCC2)[C@@H]1O | 0.0822 | 0.825 | 0.195 | 0.146 | 0.0011 | 1.27 | 1.29 | -4.64 (inactive) | 0.336 | 0.219 |
| COc1ccc([Si](C)(C)[C@H]2[C@H](CCO)O[C@@]3(C(=O)N(Cc4cccc(N5C(=O)c6cccc7cccc5c67)c4)c4ccccc43)[C@@H]2C)cc1 | 0.0761 | -0.364 | 0.0253 | 0.404 | -0.136 | 0.795 | 1 | -1.43 (inactive) | -0.26 | -0.212 |
| O=C1OCC=C[C@H]2OC34C=CCN(c5ccc6ccccc6c5)C(=O)[C@H]3N(CCO)C(=O)[C@@H]4[C@@H]12 (stereo not given in full) | 0.982 | -2.22 | -0.166 | -0.361 | -1.4 | 1.7 | 1.39 | 1.18 (inactive) | -0.127 | -0.27 |
| CC[C@@H]1C=C(C(=O)O)[C@H](c2ccc(C(C)C)cc2)N1S(=O)(=O)c1ccc(C)cc1 | 0.341 | 1.41 | 0.412 | 1.12 | 1.75 | 1.91 | 0.908 | -2.32 (inactive) | 1.64 | 0.0401 |
| COCCOC(=O)N1C(=O)[C@@]2(c3cc(C#Cc4ccc(OC)cc4)ccc31)[C@H](c1ccc(O)cc1)N1[C@H](c3ccccc3)[C@H](c3ccccc3)OC(=O)[C@H]1[C@@H]2C(=O)N1CCN(c2ncccn2)CC1 | -0.867 | 0.47 | -0.0225 | 0.381 | 0.846 | 0.467 | 1.13 | -0.431 (inactive) | 0.619 | -0.132 |
| CS(=O)(=O)CCOC(=O)C1=CC(c2ccc(CO)cc2)=CC(c2cccs2)N(Cc2cccc(OC(F)(F)F)c2)C=C1C(=O)OCCS(C)(=O)=O (stereo not given) | -0.398 | 0.405 | 0.024 | 0.708 | 1 | 1.63 | 0.999 | 0.371 (inactive) | 1.14 | 0.0139 |
